Here are results for 30 compounds from PubChem BioAssay AID2762 (National Center for Advancing Translational Sciences (NCATS), 2010).

Inconclusive results are not listed. Activity calls are given as the source filed them. Calls follow the shape of the dose curve; as a rule, active = well fitted inhibition curve with a large enough effect; inconclusive = small, poorly fitted or top-dose-only effect, or effect the other way; inactive = no such curve, though single readings can be large or run the other way.

Nuclear receptor ROR-gamma (Mus musculus), sequence (P51450 whole entry, looked up, the tested form may be a part): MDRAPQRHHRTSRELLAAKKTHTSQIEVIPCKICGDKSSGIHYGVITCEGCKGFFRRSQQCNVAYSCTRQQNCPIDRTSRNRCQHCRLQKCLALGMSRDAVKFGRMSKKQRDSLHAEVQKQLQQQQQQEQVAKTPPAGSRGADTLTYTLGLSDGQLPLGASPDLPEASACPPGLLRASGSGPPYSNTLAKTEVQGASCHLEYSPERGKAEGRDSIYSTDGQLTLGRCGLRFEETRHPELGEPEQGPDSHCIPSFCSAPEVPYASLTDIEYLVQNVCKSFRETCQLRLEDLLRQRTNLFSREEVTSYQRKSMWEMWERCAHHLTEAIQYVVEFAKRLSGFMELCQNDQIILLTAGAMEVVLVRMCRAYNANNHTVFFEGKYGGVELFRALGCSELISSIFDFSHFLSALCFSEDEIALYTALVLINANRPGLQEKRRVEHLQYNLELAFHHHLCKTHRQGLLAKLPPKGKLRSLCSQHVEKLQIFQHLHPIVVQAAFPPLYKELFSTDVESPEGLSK

The target of this assay is Nuclear receptor ROR-gamma (Mus musculus) (UniProt P51450). Put plainly: Concentration response confirmation assay for inhibitors of ROR gamma transcriptional activity. The following applies: Drosophila S2 Gal4-RORgamma UAS-luciferase, 20 h; series mostly up to 46.1 µM. Summed up:
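In this cell-based reporter format, copper sulfate (700 uM final) drives Gal4–ROR gamma fusion expression from a metallothionein promoter in Drosophila Schneider cells; compounds preincubated 1 hr, reporter read after 20 hr at ambient temperature.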
As for `COc1ccc(C(=O)Nc2nc3cc4c(cc3s2)OCCO4)c(OC)c1`, the Potency was 62.8 nM (active).

For `NC(=O)/C=C/C(=O)Nc1ccc(Cl)cc1`, the Potency was 8880 nM (active). The value for `CCOC(=O)c1sc(NC(=O)c2sc(C)nc2C)nc1C` was “inactive”. For `Cc1ccc(C)c(/C=N/n2cc(-c3ccccc3)[nH]c2=S)c1`, the Potency was 791 nM (active). With `Cc1ccc2nc(-c3ccc(NC(=O)COC(=O)c4ccc([N+](=O)[O-])o4)cc3)sc2c1`, the Potency is 315 nM (active).

Take `O=c1oc2c3c(nn2c2ccccc12)CCCC3`: the Potency entry was “inactive”. The value for `Cc1cc(NC(=O)CN2CCOCC2)n(-c2nc3ccccc3s2)n1` was 15800 nM (active); that for `O=C(O)c1ccc(/C=N/n2cc(-c3ccccc3)[nH]c2=S)cc1` was “inactive”. Regarding `CCOC(=O)C(C(=O)OCC)C(C(=O)OCC)N1CCOCC1` (stereo not given), the Potency is 3150 nM (active). `COC(=O)c1ccc(Oc2cc(C)nc(-n3nc(C)cc3C)n2)cc1`: the Potency was 1580 nM (active). As to `CCN(CC(=O)NCCc1ccc(Cl)cc1)Cc1nc2ccccc2c(=O)[nH]1`, the Potency is 12500 nM (active). Consider `O=C1NC2=C(C(=O)CCC2)C(c2ccccc2)N1` (stereo not given), for which the Potency entry is “inactive”. With `Cc1cc(C)c2[nH]c(C(=O)Nc3ccc4c(c3)OCO4)cc2c1`, the Potency was 125 nM (active). In the case of `Cc1cccc(-c2nc3cc(NC(=O)C4CCCO4)ccc3o2)c1` (stereo not given), the Potency was 396 nM (active). As to `Cc1nn(-c2cc(C)c3ccccc3n2)c2c1C1C(C2)C1(C)C` (stereo not given), the Potency was 6280 nM (active). `O=C(CN1CCCCCC1)Nc1ccc(S(=O)(=O)N2CCOCC2)cc1`: the Potency result was “inactive”. In the case of `CCOc1ccc2nc(NC(=O)c3cnccn3)sc2c1`, the Potency was 3150 nM (active). Regarding `CCOC(=O)[C@@H]1[C@H]2COc3cc(OC)ccc3[C@@H]2N2C(=O)N(c3ccc(C)cc3)C(=O)[C@@]12C`, the Potency is 14100 nM (active).

As to `Cc1cc(C)c(S(=O)(=O)NCCn2ccc3ccccc32)c(C)c1`, the Potency entry was “inactive”. On to `CCOC(=O)c1oc2cccc(OCC(O)CNC(C)C)c2c1C` (stereo not given), for which the Potency entry was “inactive”. For the compound `O=C(Cn1c(=O)oc2ccc(Cl)cc21)Nc1ccon1`, the Potency entry was “inactive”.

`COc1ccc(C(=O)/C=C/c2ccc(OC)cc2OC)c(O)c1`: the Potency is 888 nM (active). The value for `COc1ccc2nc(NC(=O)c3sc4nc(C)cc(C)c4c3N)sc2c1` was 19.9 nM (active); that for `O=C(CCN1C(=O)/C(=C/c2ccccc2Cl)SC1=S)N1CCCC1` was 11200 nM (active); that for `CCN1CCCc2cc(CN(CCN3CCOCC3)C(=S)Nc3ccc(C)cc3)ccc21` was 9960 nM (active). As for `O=[N+]([O-])c1ccccc1/C=C/C=N/n1c(-c2ccc(Cl)cc2)n[nH]c1=S`, the Potency result is “inactive”.

Take `Clc1ccccc1/C=N/NC1=Nc2cccc3cccc1c23`: the Potency is 199 nM (active).

Regarding `O=C(O)/C=C/C(=O)Nc1ccccc1SC(F)(F)F`, the Potency entry was “inactive”. The value for `CCC(C)[C@H](NC(=O)NCc1ccco1)C(=O)O` (stereo not given in full) was “inactive”; that for `CCn1nc(C)c(CN2CCC(n3nccc3NC(=O)c3ccc4c(c3)OCO4)CC2)c1C` was “inactive”.
